Test results reported in the supplement of paper PMC10849652.
About 7,900 targets were measured; listed, in parts, are those with a hit and a random draw of the rest. About 0.6% of all pairs of compound and target were hits.

Assays:
Experiment in all cases: log2 fold change, soluble protein after heating vs DMSO (PISA); higher = thermal stabilisation; K562 cells, 10 uM, 30 min; active = over 0.2 and 3.5 SD of the protein, either way, in both replicates (recomputed)
ZC3H8 = ZC3H8 (UniProt Q8N5P1)
Chain of ZC3H8 (Q8N5P1 whole entry, looked up): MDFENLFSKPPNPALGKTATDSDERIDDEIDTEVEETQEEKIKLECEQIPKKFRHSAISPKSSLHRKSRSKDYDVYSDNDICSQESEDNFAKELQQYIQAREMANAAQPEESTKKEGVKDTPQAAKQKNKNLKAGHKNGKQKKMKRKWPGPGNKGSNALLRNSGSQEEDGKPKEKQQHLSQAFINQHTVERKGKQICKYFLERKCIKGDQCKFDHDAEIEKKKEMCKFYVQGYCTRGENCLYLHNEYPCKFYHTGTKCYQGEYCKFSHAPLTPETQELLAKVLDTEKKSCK
How it was run: (§1)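 For each measurement, 10 μM compound was applied for 30 min to K562 cells at 2×10^6 cells/mL. Aliquots were heated for 3 min across 48°C-58°C, pooled, and extracted in PBS with 0.5% NP-40 at 4°C; the supernatant after 21,000xg for 90 min was soluble protein. This was quantified by TMTpro 16plex LC-MS/MS with channel sums equalised, and thermal stability was reported relative to control samples from duplicates, on a log2 fold-change scale.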

ZC3HC1 = ZC3HC1 (UniProt Q86WB0)
Chain of ZC3HC1 (Q86WB0 whole entry, looked up): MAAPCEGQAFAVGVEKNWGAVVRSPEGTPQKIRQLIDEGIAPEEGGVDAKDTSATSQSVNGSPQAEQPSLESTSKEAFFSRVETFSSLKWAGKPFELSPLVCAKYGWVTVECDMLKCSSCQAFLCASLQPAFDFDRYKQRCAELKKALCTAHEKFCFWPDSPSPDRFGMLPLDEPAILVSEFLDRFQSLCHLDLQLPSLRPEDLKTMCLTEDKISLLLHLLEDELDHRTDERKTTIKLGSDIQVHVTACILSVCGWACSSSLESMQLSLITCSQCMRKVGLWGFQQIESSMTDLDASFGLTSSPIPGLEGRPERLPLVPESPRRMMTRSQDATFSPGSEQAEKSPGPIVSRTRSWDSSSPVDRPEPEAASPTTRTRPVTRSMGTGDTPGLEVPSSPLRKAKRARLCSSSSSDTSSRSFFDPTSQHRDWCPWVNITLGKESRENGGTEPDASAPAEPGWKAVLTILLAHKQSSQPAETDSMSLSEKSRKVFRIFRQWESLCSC
How it was run: as §1

ZCCHC9 = ZCCHC9 (UniProt Q8N567)
Chain of ZCCHC9 (Q8N567 whole entry, looked up): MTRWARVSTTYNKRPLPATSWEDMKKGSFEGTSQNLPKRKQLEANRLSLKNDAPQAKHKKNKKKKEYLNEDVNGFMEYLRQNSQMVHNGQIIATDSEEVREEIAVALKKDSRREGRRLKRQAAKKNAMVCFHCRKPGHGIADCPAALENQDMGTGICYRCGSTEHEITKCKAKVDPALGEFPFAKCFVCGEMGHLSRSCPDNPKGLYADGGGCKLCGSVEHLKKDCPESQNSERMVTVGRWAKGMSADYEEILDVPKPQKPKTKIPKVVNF
How it was run: as §1

ZDHHC17 = ZDHHC17 (UniProt Q8IUH5)
Chain of ZDHHC17 (Q8IUH5 whole entry, looked up): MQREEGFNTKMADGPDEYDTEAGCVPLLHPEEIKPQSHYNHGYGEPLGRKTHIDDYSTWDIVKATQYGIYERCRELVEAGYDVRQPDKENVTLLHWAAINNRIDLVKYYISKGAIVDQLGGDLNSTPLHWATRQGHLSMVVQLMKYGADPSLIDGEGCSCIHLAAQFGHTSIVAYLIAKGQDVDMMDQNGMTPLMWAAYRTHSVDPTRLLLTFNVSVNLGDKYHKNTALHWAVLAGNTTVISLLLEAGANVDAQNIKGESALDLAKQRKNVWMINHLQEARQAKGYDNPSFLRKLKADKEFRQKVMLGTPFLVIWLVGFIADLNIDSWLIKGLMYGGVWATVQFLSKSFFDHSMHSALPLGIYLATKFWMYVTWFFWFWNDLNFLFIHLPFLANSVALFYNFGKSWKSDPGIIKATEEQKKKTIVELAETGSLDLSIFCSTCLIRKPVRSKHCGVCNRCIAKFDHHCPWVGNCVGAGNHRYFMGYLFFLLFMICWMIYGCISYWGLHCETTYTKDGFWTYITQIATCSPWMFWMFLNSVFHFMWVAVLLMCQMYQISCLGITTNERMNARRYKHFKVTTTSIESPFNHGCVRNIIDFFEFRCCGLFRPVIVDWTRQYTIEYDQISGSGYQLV
How it was run: as §1

ZDHHC20 = ZDHHC20 (UniProt Q5W0Z9)
Chain of ZDHHC20 (Q5W0Z9 whole entry, looked up): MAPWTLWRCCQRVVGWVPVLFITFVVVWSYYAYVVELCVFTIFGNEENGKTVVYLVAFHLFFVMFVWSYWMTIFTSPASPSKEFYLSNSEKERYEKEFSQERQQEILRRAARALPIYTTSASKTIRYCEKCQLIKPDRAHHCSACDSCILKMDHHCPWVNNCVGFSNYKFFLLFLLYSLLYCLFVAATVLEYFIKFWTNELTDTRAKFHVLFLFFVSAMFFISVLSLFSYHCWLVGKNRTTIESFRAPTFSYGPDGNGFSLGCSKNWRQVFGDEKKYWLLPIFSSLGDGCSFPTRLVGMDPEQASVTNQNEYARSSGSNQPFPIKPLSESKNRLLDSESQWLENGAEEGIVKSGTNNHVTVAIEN
How it was run: as §1

ZDHHC5 = ZDHHC5 (UniProt Q9C0B5)
Chain of ZDHHC5 (Q9C0B5 whole entry, looked up): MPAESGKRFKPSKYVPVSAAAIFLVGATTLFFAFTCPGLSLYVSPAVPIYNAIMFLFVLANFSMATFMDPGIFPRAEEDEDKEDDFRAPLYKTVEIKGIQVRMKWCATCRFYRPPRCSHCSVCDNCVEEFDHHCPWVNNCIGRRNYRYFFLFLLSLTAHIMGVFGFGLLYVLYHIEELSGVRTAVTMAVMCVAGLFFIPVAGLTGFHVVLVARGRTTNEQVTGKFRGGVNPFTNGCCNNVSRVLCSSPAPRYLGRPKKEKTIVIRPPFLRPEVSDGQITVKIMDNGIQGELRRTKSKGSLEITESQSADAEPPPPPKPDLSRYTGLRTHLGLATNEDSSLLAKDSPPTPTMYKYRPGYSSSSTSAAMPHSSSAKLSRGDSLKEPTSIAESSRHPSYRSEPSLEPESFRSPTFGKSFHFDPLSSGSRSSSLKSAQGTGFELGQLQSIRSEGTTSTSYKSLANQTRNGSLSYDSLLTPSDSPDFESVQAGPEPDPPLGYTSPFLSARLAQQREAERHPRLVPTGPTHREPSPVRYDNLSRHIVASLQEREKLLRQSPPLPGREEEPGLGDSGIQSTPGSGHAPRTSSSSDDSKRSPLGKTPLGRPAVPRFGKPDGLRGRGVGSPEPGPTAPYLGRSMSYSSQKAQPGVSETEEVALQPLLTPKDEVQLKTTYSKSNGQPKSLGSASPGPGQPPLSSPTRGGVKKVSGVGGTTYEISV
How it was run: as §1

ZDHHC6 = ZDHHC6 (UniProt Q9H6R6)
Chain of ZDHHC6 (Q9H6R6 whole entry, looked up): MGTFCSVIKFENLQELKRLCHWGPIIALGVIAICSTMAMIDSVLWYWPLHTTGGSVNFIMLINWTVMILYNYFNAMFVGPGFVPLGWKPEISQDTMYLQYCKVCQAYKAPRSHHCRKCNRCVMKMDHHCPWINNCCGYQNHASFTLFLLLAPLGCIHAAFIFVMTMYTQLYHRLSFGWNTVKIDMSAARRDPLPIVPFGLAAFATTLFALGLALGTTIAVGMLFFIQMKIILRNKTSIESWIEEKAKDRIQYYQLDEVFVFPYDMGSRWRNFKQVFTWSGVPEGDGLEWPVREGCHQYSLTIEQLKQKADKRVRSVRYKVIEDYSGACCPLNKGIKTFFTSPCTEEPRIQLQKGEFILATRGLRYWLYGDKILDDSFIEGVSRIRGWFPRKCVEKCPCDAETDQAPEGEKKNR
How it was run: as §1

ZDHHC7 isoform 2 = ZDHHC7 isoform 2 (UniProt Q9NXF8)
Chain of ZDHHC7 isoform 2 (Q9NXF8 whole entry, looked up, canonical isoform): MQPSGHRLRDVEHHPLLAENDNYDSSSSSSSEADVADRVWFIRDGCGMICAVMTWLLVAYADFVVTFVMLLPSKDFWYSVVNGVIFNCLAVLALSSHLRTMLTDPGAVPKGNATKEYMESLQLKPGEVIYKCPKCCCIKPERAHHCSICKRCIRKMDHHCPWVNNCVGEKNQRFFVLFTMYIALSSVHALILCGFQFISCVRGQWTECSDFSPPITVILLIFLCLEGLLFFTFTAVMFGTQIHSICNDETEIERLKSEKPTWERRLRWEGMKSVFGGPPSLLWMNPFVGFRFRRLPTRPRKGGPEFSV
How it was run: as §1

ZCCHC17 = ZCCHC17 (UniProt Q9NP64)
Chain of ZCCHC17 (Q9NP64 whole entry, looked up): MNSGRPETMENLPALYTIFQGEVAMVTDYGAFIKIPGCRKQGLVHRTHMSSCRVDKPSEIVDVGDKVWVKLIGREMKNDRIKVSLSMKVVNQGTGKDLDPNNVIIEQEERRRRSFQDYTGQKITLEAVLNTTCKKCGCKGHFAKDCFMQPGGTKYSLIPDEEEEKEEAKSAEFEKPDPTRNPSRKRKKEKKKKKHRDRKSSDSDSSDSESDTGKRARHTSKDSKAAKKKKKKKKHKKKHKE
How it was run: as §1

Measured: log2 fold change

COC(=O)N[C@@H](C)CNc1nccc(-c2cn(C(C)C)nc2-c2cc(Cl)cc(NS(C)(=O)=O)c2F)n1 [encorafenib]
inactive: ZC3H8 -0.01 | ZC3HC1 0.05 | ZCCHC9 0.002 | ZDHHC17 -0.015 | ZDHHC20 -0.058 | ZDHHC5 -0.028 | ZDHHC6 0.006 | ZDHHC7 isoform 2 -0.043

FC(F)(F)c1ccc(/C=C/c2nc(COc3ccc(CCCCn4ccnn4)cc3)co2)cc1 [mubritinib]
inactive: ZC3H8 -0.102 | ZC3HC1 -0.049 | ZCCHC9 -0.087 | ZDHHC17 0.051 | ZDHHC20 0.03 | ZDHHC5 0.025

CS(=O)(=O)c1ccc(-c2cnc(N)c(C(=O)Nc3ccccc3)n2)cc1
inactive: ZC3H8 0 | ZC3HC1 0.066 | ZCCHC17 -0.069 | ZCCHC9 0.1 | ZDHHC17 -0.005 | ZDHHC20 0.067 | ZDHHC5 0.129

COc1cccc2cc(-c3nc([C@H]4CC[C@H](C(=O)O)CC4)n4ncnc(N)c34)[nH]c12
inactive: ZC3H8 -0.02 | ZC3HC1 0.032 | ZCCHC9 -0.121 | ZDHHC17 0.003 | ZDHHC20 0.11 | ZDHHC5 -0.007

CCCS(=O)(=O)Nc1ccc(F)c(C(=O)c2c[nH]c3ncc(Cl)cc23)c1F
inactive: ZC3H8 -0.138 | ZC3HC1 0.189 | ZCCHC9 -0.177 | ZDHHC17 -0.016 | ZDHHC20 0.138 | ZDHHC5 -0.009 | ZDHHC6 -0.048 | ZDHHC7 isoform 2 0.014

CS(=O)(=O)CCNCc1ccc(-c2ccc3ncnc(Nc4ccc(OCc5cccc(F)c5)c(Cl)c4)c3c2)o1 [lapatinib]
inactive: ZC3H8 0 | ZC3HC1 0 | ZCCHC9 0.028 | ZDHHC17 -0.022 | ZDHHC20 0.063 | ZDHHC5 -0.072 | ZDHHC6 -0.031 | ZDHHC7 isoform 2 0.034

COc1cc(Nc2ncc3c(n2)-c2ccc(Cl)cc2C(c2c(F)cccc2OC)=NC3)ccc1C(=O)O [alisertib]
inactive: ZC3H8 -0.082 | ZC3HC1 0.024 | ZCCHC9 -0.083 | ZDHHC17 -0.02 | ZDHHC20 -0.052 | ZDHHC5 -0.107

CN(C)CC(=O)Nc1ccc2[nH]c(=O)c3ccccc3c2c1
inactive: ZC3H8 -0.047 | ZC3HC1 0.089 | ZCCHC17 -0.059 | ZCCHC9 -0.125 | ZDHHC17 -0.005 | ZDHHC20 -0.026 | ZDHHC5 -0.032 | ZDHHC7 isoform 2 0.057

COc1cc2nc(-c3cc(F)ccc3O)nc(N[C@@H]3CNC[C@H]3C(C)(C)O)c2cc1OC
inactive: ZC3H8 0.05 | ZC3HC1 0.013 | ZCCHC9 -0.006 | ZDHHC17 0.029 | ZDHHC20 -0.086 | ZDHHC5 0.117 | ZDHHC6 0.018 | ZDHHC7 isoform 2 -0.012

CCCc1cc(C)[nH]c(=O)c1CNC(=O)c1cc(-c2ccnc(N3CCN(C)CC3)c2)cc2c1cnn2C(C)C
inactive: ZC3H8 -0.027 | ZC3HC1 0.029 | ZCCHC9 0.057 | ZDHHC17 -0.061 | ZDHHC20 -0.079 | ZDHHC5 0.095

Cc1ccc(Sc2cncc3sc(C(N)=O)cc23)cc1
inactive: ZC3H8 -0.115 | ZC3HC1 0.053 | ZCCHC9 -0.109 | ZDHHC17 0.038 | ZDHHC20 0.014 | ZDHHC5 -0.011 | ZDHHC6 0.034 | ZDHHC7 isoform 2 -0.138

CN1CCC(CNc2ccc3ncc(-c4cccc(OC(F)(F)F)c4)n3n2)CC1
inactive: ZCCHC9 0.181 | ZDHHC17 0.065 | ZDHHC20 0.035 | ZDHHC6 0.011
active: ZC3H8 0.397 | ZC3HC1 -0.402 | ZDHHC5 0.31 | ZDHHC7 isoform 2 -0.415

CCCS(=O)(=O)Nc1ccc(F)c(C(=O)c2c[nH]c3ncc(-c4ccc(Cl)cc4)cc23)c1F [vemurafenib]
inactive: ZC3H8 -0.071 | ZC3HC1 0.09 | ZCCHC17 -0.396 | ZCCHC9 -0.11 | ZDHHC17 0.016 | ZDHHC20 0.049 | ZDHHC5 -0.021 | ZDHHC7 isoform 2 -0.016

NC1(c2ccc(-c3nc4ccn5c(=O)[nH]nc5c4cc3-c3ccccc3)cc2)CCC1
inactive: ZC3H8 0.181 | ZC3HC1 -0.091 | ZCCHC9 0.218 | ZDHHC17 -0.06 | ZDHHC20 -0.027 | ZDHHC5 -0.027

CNC(=O)c1ccc(Nc2ncc(C(F)(F)F)c(NCc3nccnc3N(C)S(C)(=O)=O)n2)cc1 [defactinib]
inactive: ZC3H8 0.228 | ZC3HC1 -0.227 | ZCCHC17 0.149 | ZCCHC9 0.216 | ZDHHC17 -0.007 | ZDHHC20 -0.231 | ZDHHC5 -0.097 | ZDHHC7 isoform 2 0.001
